Only some compounds are listed: those with a hit (about 7.3% of all), similar ones and a draw of the others.
Luc counter = blocks Kinase-Glo luciferase, a counter-screen artifact; Q27757; Kinase-Glo luciferase, ATP luminescence, 8 min; Potency, µM (top dose mostly 38.3 µM), for inactives: at the top dose activity change, negative = inhibition, actives largely listed as inhibitors; 200,000 tested, 0.28% active; AID 1379; also: % is scaled to controls: 0 for no effect and ±100 for the full control effect; nearly all actives have a fitted effect of over 60% in size
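Inhibition of Kinase-Glo luciferase light generation was assessed at 10 uM ATP in pH 7.2 imidazole buffer, with luminescence measured after eight minutes at ambient temperature.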
FLuc counter = counter-screen for miR-21 project: firefly luciferase inhibitors or activators; purified FLuc, Km substrates, luminescence inhibition; 360,000 tested, 6.9% active; P08659; Potency, µM (highest dose often 57.5 µM), without a hit: top-dose activity change, negative = inhibition, usual class: inhibitors; AID 588342;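 also: plate controls were vehicle for no effect and reference inhibitor for full effect; nearly all actives have a fitted effect of over 55% in size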
Target sequence (P08659 whole entry, looked up): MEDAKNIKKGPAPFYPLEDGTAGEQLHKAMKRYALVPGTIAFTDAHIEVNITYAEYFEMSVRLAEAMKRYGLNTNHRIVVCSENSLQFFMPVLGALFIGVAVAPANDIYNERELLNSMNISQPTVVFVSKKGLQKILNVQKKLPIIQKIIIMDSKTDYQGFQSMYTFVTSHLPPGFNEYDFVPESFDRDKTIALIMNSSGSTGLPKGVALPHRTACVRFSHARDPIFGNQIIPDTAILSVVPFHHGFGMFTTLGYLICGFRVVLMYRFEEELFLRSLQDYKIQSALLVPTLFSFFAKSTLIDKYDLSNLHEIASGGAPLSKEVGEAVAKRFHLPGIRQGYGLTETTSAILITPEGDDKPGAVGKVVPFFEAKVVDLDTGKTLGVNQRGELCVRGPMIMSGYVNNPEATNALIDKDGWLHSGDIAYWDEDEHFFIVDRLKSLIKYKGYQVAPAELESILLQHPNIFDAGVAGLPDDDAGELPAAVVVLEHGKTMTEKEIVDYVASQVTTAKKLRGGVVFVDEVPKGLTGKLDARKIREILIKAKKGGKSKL
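Purified P. pyralis luciferase (10nM final) with 10uM D-luciferin and 10uM ATP (Km levels) in 50mM Tris acetate pH 7.5, 10mM Mg acetate, 0.01% Tween-20, 0.05% BSA; qHTS 6-point titration, ~60 µM downward; luminescence read.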
SMN2 splice enh = SMN2 splice variant enhancement | Potency, µM (doses to about 46.1 µM), for the others: top-dose activity change, positive = activation, usual class: activators | 210,000 tested, 2.8% active | AID 1458 | HEK293 SMN2-luciferase splicing reporter, luminescence, 30-36 h; also: % of control where 0% means no effect; nearly all actives have a fitted effect of over 55% in size
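HEK293 cells carry an SMN2 […]–luciferase reporter in which exon 7 inclusion puts luciferase in frame. Cells were plated 10-12 h before compound addition, then incubated 30-36 h at 37C. ONE-Glo luminescence was read; sodium butyrate at 4.5 mM final served as control.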
NPC1 prom act = activators of NPC1 promoter | Huh7 NPC1 promoter luciferase reporter, 24 h | Potency, µM (series often up to 9.22 µM), for inactives: top-dose activation, usual class: activators | 320,000 tested, 2.4% active; also: % of control where 0% means no effect; nearly all actives have a fitted effect of over 60% in size
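Huh7 reporter cells (NPC1 promoter driving luciferase) are dosed with compound for 24 h at 37 °C, 5% CO2; luciferase detection reagent is then added and luminescence measured after 10 min at ambient temperature.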
Rab9 prom act = activates the Rab9 promoter; Potency, µM (top dose mostly 9.22 µM), inactives show at the top dose activation, negative = inhibition, usual class: activators; 320,000 tested, 2.8% active; AID 485297; Huh7 Rab9 promoter-luciferase reporter, luminescence, 24 h; also: % of control where 0% means no effect; nearly all actives have a fitted effect of over 60% in size
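Cells were plated at 1500 per well in reduced-serum medium with 10% FBS and left 2 h. Compound in DMSO was then added for 24 h at 37 °C. Reporter signal was read by luminescence after 10 min with luciferase detection reagent.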
* marks the source's active call; other numbers are inactive results; u = inconclusive; x = not tested or not shown; [ ] = another dose, or the depositor's remark. Calls follow the shape of the dose curve; as a rule, active = well fitted curve in the direction sought with a large enough effect; inconclusive = small, poorly fitted or top-dose-only effect, or another doubt; inactive = no such curve, though single readings can be large; an effect the other way counts as inactive or inconclusive. Potency is read from the fitted curve at half-maximal effect.

SMILES	Luc counter	FLuc counter	SMN2 splice enh	NPC1 prom act	Rab9 prom act
O=C(N/N=C/c1ccccc1)c1[nH]ncc1Br	6.31µM*	10.7µM*	u	u	3.16µM*
O=C(O)/C(=C\c1cn(-c2ccccc2)nc1-c1cccnc1)NC(=O)c1ccccc1	x	-1.5%	x	0.3%	-5.9%
CCOc1ccc(N2CC(C)Cn3c2nc2c3c(=O)n(CC(=O)O)c(=O)n2C)cc1 (stereo unspecified)	x	0.2%	-8.7%	x	x
O=C1c2ccccc2C(=O)N1/N=C/c1ccc(O)c(O)c1O	x	16.9µM*	x	-6.2%	-5.3%
Cc1ccc2[nH]c(-c3cccc(N)c3)cc2c1	-2.3%	4.78µM*	14.1µM*	1.78µM*	2.24µM*
CCOc1ccc(S(=O)(=O)Nc2cccc(-c3ccc(N4CCCCCC4)nn3)c2)cc1	x	8.49µM*	x	3.4%	0.3%
COc1ccc(-c2cc(C(=O)N3CCN(c4ncccn4)CC3)c3ccccc3n2)cc1	x	0.675µM*	x	u	u
Cc1ccc(C)c(CN2C(=O)c3ccccc3S(=O)(=O)c3ccc(C(=O)Nc4cc(F)ccc4F)cc32)c1	x	1.2%	-9.4%	x	x
CC(=O)N1CCN(c2ccc(NC(=O)c3ccc(Cl)cc3)cc2)CC1	x	-2.2%	x	-0.8%	4.5%
Cc1ccc2c(c1)nc(SCC(O)c1ccc(Br)cc1)n2C (stereo unspecified)	x	-14.6%	3.7%	x	x
CCOc1ccc(-c2cc3nc(C4CCN(C(=O)OC(C)(C)C)CC4)c(C(=O)Nc4ccc(C)cc4C)cn3n2)cc1	x	-15.4%	-11.4%	x	x
O=C(O)c1cc(-c2ccc3c(c2)OCCO3)n[nH]1	1.1%	10.7µM*	x	-6.1%	-0.2%
Cc1cc(C=C2C(=O)CCCC2=O)c(C)n1-c1ccccc1	-0.3%	16.9µM*	4.4%	1.0%	-0.1%
COc1cccc2c1C(=O)c1c(O)c3c(c(O)c1C2=O)C[C@](O)(C(=O)CO)C[C@H]3O[C@@H]1C[C@H](N)[C@H](O)[C@H](C)O1	-6.3%[17.1 µM]	x	79.7%[20.6 µM]	x	x
O=C(O)COc1ccccc1/C=N/NC(=O)c1cccc(S(=O)(=O)N2CCOCC2)c1	-0.8%	u	6.3%	-0.6%	9.9%
N[C@@H](CC1=CS(=O)(=O)c2ccc(Cl)cc21)C(=O)O	-3.5%[7.66 µM]	x	6.9%[9.22 µM]	x	x
Cc1ccc2nc(-c3ccc(NC(=O)c4ccc(S(C)(=O)=O)cc4)cc3)sc2c1	x	1.8%	x	x	x
CCOC(=O)C1(Cc2cccc(OC)c2)CCN(Cc2ccccc2)CC1	x	1.7%	x	0.3%	-1.0%
O=C(CSc1ccc(Cl)cc1)Nc1cccc(-c2nc3ccccc3[nH]2)c1	1.3%	-6.7%	2.82µM*	16.5%	u
Cc1cnc(NC(=O)Nc2ccc(Cl)cc2)s1	-2.0%	4.78µM*	173.4%	14.4%	-31.3%
COc1ccc(C(=O)OCC(=O)c2cc(OC)ccc2OC)c(OC)c1	0.6%	u	-6.5%	1.8%	0.4%
COc1ccc(C)cc1NC(=O)n1ncc2c(C)cccc21	x	7.57µM*	x	24.9%	28.2%
COc1cccc(C(=O)O/N=C(\N)c2ccc(C)cc2)c1	x	1.9µM*	x	3.16µM*	26.0%
O=C(O)c1cccc(NC(=S)N/N=C/c2cccnc2)c1	-0.2%	10.7µM*	16.4%	u	u
COc1ccc(/C=C/c2nc3ccccc3n2Cc2ccccc2OC)cc1	-11.9%	0.849µM*	7.94µM*	3.16µM*	u
SMILES	Luc counter	FLuc counter	SMN2 splice enh	NPC1 prom act	Rab9 prom act
CC(=O)Oc1ccc(C(=O)Cc2ccc3ccccc3n2)c(O)c1C	-9.1%	5.36µM*	u	u	u
COc1ccc(CC(=O)NCc2ccc3c(c2)CCN3C(C)=O)cc1	x	4.1%	x	x	x
Cc1cc(C(=O)Nc2cnc3ccccc3c2)ccc1[N+](=O)[O-]	0.5%	u	12.6µM*	1.41µM*	2.24µM*
O=C(COc1cccc2cccnc12)Nc1cccc(S(=O)(=O)N2CCCC2)c1	x	-13.8%	x	-1.4%	-6.5%
Cc1ccc(-c2nc3ccccc3[nH]2)cc1NC(=O)c1ccco1	-2.7%	15.1µM*	x	12.2%	10.6%
Clc1ccc(NCc2cccnc2)cc1	x	-6.4%	x	-4.5%	8.2%
CCCCC(NC(=O)Cc1c(C)c2cc3c4c(oc3c(C)c2oc1=O)CCCC4)C(=O)O (stereo unspecified)	x	u	x	-3.3%	-1.1%
Cc1ccc(C)c(NC(=O)CCc2c(C)nn(-c3ccc(N4CCCC4)nn3)c2C)c1	x	0.2%	x	x	x
CC(C)c1ccc(N=c2c([N+](=O)[O-])nn(-c3ccc4c(c3)OCCO4)n2O)cc1	1.8%	-8.3%	-42.4%	-6.1%	-7.8%
CC1CCCCN1C(=O)CSc1nnc(-c2ccccc2O)o1 (stereo unspecified)	x	21.3µM*	x	2.82µM*	3.55µM*

Assay outcomes (PubChem BioAssay)
